Laboratory results taken from PMC3218832.

Assays:
Test in all cases: protein binding microarray; high values mean tight binding
Conditions in all cases: dsDNA, one strand shown
RELARELA (p65 homodimer) = RELARELA (p65 homodimer) (Homo sapiens, UniProt Q04206 1-307)
p50p50 homodimer = p50p50 homodimer (Homo sapiens, UniProt P19838 7-356)
p52p52 homodimer = target: T1, p52p52 homodimer (Homo sapiens, UniProt Q00653 4-332)
T1 sequence: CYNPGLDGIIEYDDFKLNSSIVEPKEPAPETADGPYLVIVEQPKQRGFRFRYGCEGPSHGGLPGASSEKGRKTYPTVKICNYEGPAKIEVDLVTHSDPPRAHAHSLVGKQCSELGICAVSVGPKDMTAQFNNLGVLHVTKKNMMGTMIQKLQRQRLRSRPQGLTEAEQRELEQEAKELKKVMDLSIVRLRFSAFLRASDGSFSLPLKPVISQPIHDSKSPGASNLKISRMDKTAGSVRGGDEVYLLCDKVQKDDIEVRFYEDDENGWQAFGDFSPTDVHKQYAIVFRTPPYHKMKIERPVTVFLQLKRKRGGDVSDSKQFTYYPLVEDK

[1] = target: RELA (p65) subunit of heterodimer;p50 subunit (Homo sapiens;Homo sapiens, UniProt Q04206;P19838 1-307;7-356)
Sequence of RELA (p65) subunit of heterodimer;p50 subunit (Q04206 1-307, chain 1 of 2): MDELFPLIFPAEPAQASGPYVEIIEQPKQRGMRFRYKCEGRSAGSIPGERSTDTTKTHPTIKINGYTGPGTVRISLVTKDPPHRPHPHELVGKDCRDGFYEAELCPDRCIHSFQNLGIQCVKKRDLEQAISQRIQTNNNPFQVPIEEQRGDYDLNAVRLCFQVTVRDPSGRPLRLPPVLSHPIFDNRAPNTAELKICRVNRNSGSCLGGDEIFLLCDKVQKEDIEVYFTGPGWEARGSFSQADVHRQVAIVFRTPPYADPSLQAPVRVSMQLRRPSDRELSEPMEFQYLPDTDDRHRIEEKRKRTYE
Sequence of RELA (p65) subunit of heterodimer;p50 subunit (P19838 7-356, chain 2 of 2): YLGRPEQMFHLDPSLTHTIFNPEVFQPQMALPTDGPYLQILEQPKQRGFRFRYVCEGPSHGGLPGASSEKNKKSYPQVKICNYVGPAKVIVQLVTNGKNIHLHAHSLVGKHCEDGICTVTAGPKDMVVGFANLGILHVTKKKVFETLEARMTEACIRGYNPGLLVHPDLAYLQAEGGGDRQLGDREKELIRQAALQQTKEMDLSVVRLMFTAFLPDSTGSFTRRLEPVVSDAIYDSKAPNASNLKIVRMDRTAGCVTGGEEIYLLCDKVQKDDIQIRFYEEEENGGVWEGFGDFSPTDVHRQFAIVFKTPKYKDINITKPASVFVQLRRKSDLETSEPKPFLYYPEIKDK

[2] = target: RELA (p65) subunit of heterodimer;p52 subunit (Homo sapiens;Homo sapiens, UniProt Q04206;Q00653 1-307;4-332)
RELB subunit;p50 subunit = RELB subunit;p50 subunit (Homo sapiens;Homo sapiens, UniProt Q01201;P19838 120-401;7-356)
RELB subunit;p52 subunit = target: T2, RELB subunit;p52 subunit (Homo sapiens;Homo sapiens, UniProt Q01201;Q00653 120-401;4-332)
T2 sequence 1: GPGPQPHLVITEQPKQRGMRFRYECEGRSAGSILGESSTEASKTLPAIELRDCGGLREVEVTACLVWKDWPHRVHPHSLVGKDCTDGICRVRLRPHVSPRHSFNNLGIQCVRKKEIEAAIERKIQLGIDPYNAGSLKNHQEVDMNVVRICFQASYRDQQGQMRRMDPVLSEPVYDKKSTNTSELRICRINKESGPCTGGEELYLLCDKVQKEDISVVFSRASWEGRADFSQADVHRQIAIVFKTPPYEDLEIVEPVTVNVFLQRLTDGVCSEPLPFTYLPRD
T2 sequence 2: T1 sequence

[3] = target: C-Rel subunit;p50 subunit (Homo sapiens;Homo sapiens, UniProt Q04864;P19838 1-285;7-356)
[4] = target: T3, C-Rel subunit;p52 subunit (Homo sapiens;Homo sapiens, UniProt Q04864;Q00653 1-285;4-332)
T3 sequence 1: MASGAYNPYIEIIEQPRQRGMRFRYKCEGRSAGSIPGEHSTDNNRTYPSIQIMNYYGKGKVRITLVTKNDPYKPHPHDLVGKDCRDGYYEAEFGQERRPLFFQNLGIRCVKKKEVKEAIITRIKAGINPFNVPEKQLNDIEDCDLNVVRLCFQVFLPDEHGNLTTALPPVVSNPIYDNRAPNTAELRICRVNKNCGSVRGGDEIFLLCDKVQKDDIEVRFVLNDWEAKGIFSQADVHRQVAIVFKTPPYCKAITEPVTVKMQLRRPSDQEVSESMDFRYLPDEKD
T3 sequence 2: T1 sequence

Sequence of p50p50 homodimer (P19838 7-356): as the sequence (P19838 7-356, chain 2 of 2) above
Sequence of RELARELA (p65 homodimer) (Q04206 1-307): as the sequence (Q04206 1-307, chain 1 of 2) above

Sequence | binding signal (RELARELA (p65 homodimer)) [z-score] | binding signal (p50p50 homodimer) [z-score] | binding signal (p52p52 homodimer) [z-score] | binding signal [1] [z-score] | binding signal [2] [z-score] | binding signal (RELB subunit;p50 subunit) [z-score] | binding signal (RELB subunit;p52 subunit) [z-score] | binding signal [3] [z-score] | binding signal [4] [z-score]
AAGGGAATCCC | 2.03 | 0.857 | 2.29 | 1.16 | 1.75 | 1.21 | 1.57 | 1.02 | 1.92
AGAATTGCCCT | 0.531 | -0.747 | -0.409 | 0.222 | -0.0792 | -0.516 | -0.558 | -0.0961 | 0.0532
AGAAGCATCCC | -0.382 | -1.4 | -0.607 | -0.83 | -0.795 | -0.706 | -0.776 | -1.06 | -0.81
CAGTGGTCCCC | -0.00968 | 0.538 | 0.29 | 0.247 | 0.212 | 0.612 | 0.412 | 0.329 | 0.0114
CGATAGCCCCC | -0.556 | 0.93 | 0.275 | 0.352 | 0.57 | 0.492 | 0.523 | 0.288 | 0.258
AGGTGCACCCC | -0.368 | 0.235 | 0.492 | 0.0923 | 0.549 | 0.107 | 0.61 | -0.0192 | 0.815
AAATGACCCCT | -0.474 | 0.593 | 0.182 | 0.135 | 0.303 | 0.241 | 0.325 | -0.224 | 0.165
CGAAGTTCCCT | 0.618 | 0.819 | 0.347 | 0.834 | 0.752 | 0.603 | 0.672 | 0.425 | 0.379
CAGAATTCCCC | 3.2 | 1.49 | 2.61 | 2.25 | 2.29 | 2.26 | 2.21 | 1.73 | 2.61
GAGGGCATCCC | 0.359 | -0.785 | -0.256 | -0.318 | -0.398 | -0.647 | -0.505 | -0.179 | -0.277
GGGTGGCCCCC | -0.733 | 0.527 | 0.796 | 0.639 | 0.996 | 0.399 | 0.74 | 0.773 | 0.833
CGAGTAACCCC | -0.498 | -0.0762 | -0.149 | -0.232 | -0.211 | -0.188 | 0.213 | -0.0464 | -0.115
CGAGAAATCCC | 1.4 | 0.819 | 0.839 | 0.872 | 0.718 | 0.773 | 0.543 | 0.883 | 0.451
GGGTTCCTCCT | -0.196 | -1.42 | -0.584 | -0.636 | -0.6 | -0.937 | -0.638 | -0.934 | -0.467
AGAAAATCCCT | 1.08 | 1.27 | 1.8 | 1.28 | 1.37 | 1.49 | 1.61 | 1.12 | 1.62
CGAAGCGCCCC | -0.596 | -0.188 | -0.173 | -0.171 | -0.0511 | 0.0336 | 0.263 | -0.144 | 0.0513
GGATTGTTCCC | 0.75 | -0.265 | -0.233 | -0.0316 | -0.0574 | -0.257 | -0.307 | 0.0336 | 0.152
AAAGAGACCCT | -1.1 | -0.515 | -0.457 | -0.679 | -0.542 | -0.626 | -0.766 | -1.12 | -0.688
AGGTTCGCCCT | -0.645 | -1.28 | -0.726 | -0.876 | -0.838 | -0.727 | -0.728 | -1.03 | -0.838
AAGGATACCCC | 0.0433 | 0.446 | 0.189 | 0.436 | 0.502 | 0.457 | 0.95 | 0.507 | 0.247
AGATAGTTCCC | 0.521 | -0.317 | -0.177 | -0.261 | -0.107 | -0.129 | -0.286 | -0.0396 | -0.0868

Sequence | binding signal (RELARELA (p65 homodimer)) [z-score] | binding signal (p50p50 homodimer) [z-score] | binding signal (p52p52 homodimer) [z-score] | binding signal [1] [z-score] | binding signal [2] [z-score] | binding signal (RELB subunit;p50 subunit) [z-score] | binding signal (RELB subunit;p52 subunit) [z-score] | binding signal [3] [z-score] | binding signal [4] [z-score]
AAGTATGCCCC | 0.441 | 0.0869 | -0.0889 | 0.289 | 0.0585 | 0.197 | 0.2 | 0.628 | 0.354
CGGTAACTCCC | 1.08 | 0.598 | 1.03 | 0.774 | 0.795 | 0.459 | 1.02 | 0.555 | 0.833
CGGGTTATCCC | 1.55 | 0.247 | 1.5 | 0.634 | 0.988 | 0.155 | 0.698 | 0.306 | 0.791
CAGGTTACCCC | 0.269 | 0.178 | 0.0851 | 0.345 | 0.253 | 0.443 | 0.629 | 0.552 | 0.49
CGAATTCTCCT | -0.00416 | -1.08 | -0.594 | -0.48 | -0.707 | -0.948 | -0.835 | -0.873 | -0.63
AAATGTGCCCC | 0.655 | -0.0191 | 0.195 | 0.499 | 0.0761 | 0.0211 | 0.23 | 0.81 | 0.211
GGAGGGTCCCT | -0.115 | 0.371 | 0.534 | 0.933 | 0.819 | 0.287 | 0.448 | 0.496 | 0.547
GAGGGCTCCCC | -0.357 | 0.0285 | -0.0309 | 0.109 | -0.108 | 0.159 | -0.218 | 0.253 | 0.154
GAGATTGCCCC | 0.817 | 0.318 | 0.0909 | 0.951 | 0.468 | 0.435 | 0.366 | 1.1 | 0.621
AGATGAATCCT | -0.706 | -1.32 | -0.542 | -1 | -0.972 | -1.28 | -1.16 | -1.39 | -0.907
AGATACCCCCT | 0.103 | 1.43 | 1.19 | 1.36 | 1.5 | 1.38 | 1.84 | 1.13 | 1.24
CGAAACCCCCT | 0.503 | 1.69 | 2 | 2.24 | 2.14 | 2.22 | 2.21 | 1.52 | 2.21
GAGAAAACCCT | 0.625 | 0.495 | 0.559 | 0.373 | 0.499 | 0.0283 | 0.361 | 0.245 | 0.234
CGAGGTGCCCT | -0.746 | -1.52 | -0.61 | -0.798 | -0.84 | -0.973 | -0.87 | -1.16 | -0.789
AAGTACCTCCT | 0.111 | 0.67 | 0.0441 | 0.737 | -0.123 | 0.852 | 0.227 | 0.224 | -0.202
CAATTTATCCT | -0.0381 | -0.676 | -0.566 | -0.744 | -0.71 | -0.801 | -0.64 | -1.1 | -0.673
AGGGTGGTCCC | -0.0899 | 0.541 | 0.435 | 0.249 | 0.357 | 0.251 | 0.266 | 0.364 | 0.427
CAGATAGCCCT | -0.575 | -1.02 | -0.544 | -0.662 | -0.763 | -0.804 | -0.675 | -1.23 | -0.828
AAATAAACCCT | -0.478 | 0.0209 | 0.172 | -0.112 | 0.045 | -0.326 | -0.0813 | -0.324 | -0.00628
CGGTATCCCCC | 0.855 | 1.13 | 2.07 | 1.69 | 1.56 | 1.33 | 1.65 | 1.23 | 1.71
AAGGGCACCCC | -0.322 | -0.576 | -0.342 | -0.454 | -0.414 | -0.379 | -0.217 | -0.33 | -0.364
